# Reference: article PMC4336329 (PLoS ONE, 2015)
# In all, about 310,000 compounds went through this assay and about 14,000 (4.5%) showed an effect of 50% or more. The effect is printed as a negative number. This excerpt belongs to a sample that is enriched for strong results.
# Target: human ether-à-go-go-related gene (hERG) potassium channel (human, UniProt Q12809)
# Test: primary screen, population patch clamp on CHO cells stably expressing hERG; higher = less effect of the substance
# 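Note: peak tail current of the secondary pulse compared with the same well before compound.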
# human ether-à-go-go-related gene (hERG) potassium channel, sequence (Q12809 whole entry, looked up): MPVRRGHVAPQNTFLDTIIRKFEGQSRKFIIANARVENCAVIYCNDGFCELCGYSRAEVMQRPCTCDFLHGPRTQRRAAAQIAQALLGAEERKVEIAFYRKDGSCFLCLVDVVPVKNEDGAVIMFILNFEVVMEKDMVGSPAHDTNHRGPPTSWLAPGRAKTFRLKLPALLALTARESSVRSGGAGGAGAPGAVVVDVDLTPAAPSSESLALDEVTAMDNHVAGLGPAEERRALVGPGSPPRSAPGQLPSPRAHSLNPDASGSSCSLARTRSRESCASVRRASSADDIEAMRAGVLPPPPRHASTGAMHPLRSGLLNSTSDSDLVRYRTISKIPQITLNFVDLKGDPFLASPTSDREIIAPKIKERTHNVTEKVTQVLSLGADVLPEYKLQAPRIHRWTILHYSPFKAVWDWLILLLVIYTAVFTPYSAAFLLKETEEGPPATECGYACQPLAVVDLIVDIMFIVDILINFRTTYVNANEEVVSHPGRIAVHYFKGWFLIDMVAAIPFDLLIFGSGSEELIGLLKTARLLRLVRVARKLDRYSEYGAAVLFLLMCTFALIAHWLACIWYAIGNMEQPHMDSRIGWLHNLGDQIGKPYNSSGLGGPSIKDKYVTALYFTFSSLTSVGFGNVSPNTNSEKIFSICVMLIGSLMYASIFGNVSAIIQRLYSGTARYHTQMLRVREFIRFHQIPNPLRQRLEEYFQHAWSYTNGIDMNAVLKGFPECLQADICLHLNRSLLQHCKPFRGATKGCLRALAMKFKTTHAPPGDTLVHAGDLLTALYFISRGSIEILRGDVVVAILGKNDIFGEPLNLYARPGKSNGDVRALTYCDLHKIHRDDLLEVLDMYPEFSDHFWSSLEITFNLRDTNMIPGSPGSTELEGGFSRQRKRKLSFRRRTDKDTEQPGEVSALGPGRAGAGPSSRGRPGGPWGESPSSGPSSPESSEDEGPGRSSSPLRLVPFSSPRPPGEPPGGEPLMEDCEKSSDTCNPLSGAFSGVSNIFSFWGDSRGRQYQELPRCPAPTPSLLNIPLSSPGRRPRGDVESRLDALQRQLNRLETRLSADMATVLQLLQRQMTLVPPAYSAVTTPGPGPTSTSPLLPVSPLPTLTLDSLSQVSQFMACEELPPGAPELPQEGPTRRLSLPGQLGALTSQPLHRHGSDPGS
row,SMILES,"hERG current change (%, negative = inhibition) at 10uM"
1,O=C(c1ccc(Cl)cc1)N1CCN(CCOc2ccccc2)CC1,-60.1%
2,COc1ccccc1NC(=O)Cn1c(=O)oc2cc(S(=O)(=O)N3CCCC3)ccc21,16.6%
3,CC(=O)Nc1ccc(CN2CCN(CC(C)C)C(CCO)C2)cc1 (centres unmarked),2.2%
4,CCN(CC(=O)NCc1cccs1)C(=O)/C=C/c1ccc(Cl)c(Cl)c1,-41.1%
5,COc1ccc(CCN=C(N)NS(=O)(=O)c2ccccc2)cc1OC,19.5%
6,COc1cccc(NC(=O)NCCN2CCCCC2)c1,-13.7%
7,CN1CCN(CC(O)Cn2c3ccccc3c3ccccc32)CC1.O=C(O)C(=O)O (centres unmarked),3.46%
8,Cc1nn(C)c(C)c1CCC(=O)NC1CC(C)(C)Cc2c1cnn2-c1ccccc1 (centres unmarked),-28.1%
9,O=C(CSc1ccc2nnc(CCNC(=O)c3ccccc3)n2n1)NCc1ccccc1,-8.24%
10,Cc1c(C(=O)N2CCC(C)CC2)cccc1[N+](=O)[O-],26.1%
11,Cc1ccc(S(=O)(=O)N2CCCCC2)cc1NC(=O)Cn1ccsc1=N.Cl,-33.7%
12,N#CCCn1cc(C(=O)Nc2ccc(C(=O)O)cc2)c(-c2ccc([N+](=O)[O-])cc2)n1,23.2%
13,CCC(CO)NCc1ccc2c(c1)n(C)c(=O)n2C.Cl (centres unmarked),17.4%
14,Cn1cc(CN2CCC(n3nccc3NC(=O)c3ccccc3Cl)CC2)cn1,-32.9%
15,Cn1c(-c2cccc([N+](=O)[O-])c2)cnc1NCc1cccc(F)c1.O=C(O)C(=O)O,-54.1%
16,Cc1ccc(C(=O)Nc2cnc3ccccn3c2=O)cc1,-17.2%
17,C=CCn1c(SCC(=O)N(C)C2CCS(=O)(=O)C2)nc2ccccc2c1=O (centres unmarked),-50%
18,C[C@@H](O)c1nc2ccccc2n1N,9.12%
19,CC1CCN(CC(=O)N2CCCc3c2c(=O)oc2ccc(OCc4ccccc4)cc32)CC1,-10.5%
20,CCOc1ccc2nc(SC3CC(=O)N(c4ccc(C)cc4)C3=O)sc2c1 (centres unmarked),-6.29%
21,O=C(c1ccc(Cl)cc1)C1CCCN(Cc2ccc3ncccc3c2)C1 (centres unmarked),-64.3%
22,COc1ccc(NC(=O)c2oc3ccc(S(=O)(=O)N4CCOCC4)cc3c2C)cc1,3.58%
23,COc1ccc(CN(C)CCc2ccccn2)c(OC)c1OC.O=C(O)C(=O)O,-38.9%

row,SMILES,"hERG current change (%, negative = inhibition) at 10uM"
1,CC(C)(C)NC(=O)c1cc(-c2ccccc2)n[nH]1,11.5%
2,Cc1cc2c(cc1S(=O)(=O)NCCc1ccc(Cl)cc1)OCC(=O)N2,-21.3%
3,Cc1cc(Cl)cc(Cl)c1OCCCCN(C)C.O=C(O)C(=O)O,-43.7%
4,CCCNC(=O)C12CCC(C)(C(=O)O1)C2(C)C (centres unmarked),17.2%
5,Cc1nc2cc(NCc3ccccc3O)ccc2n1Cc1ccccc1,13.8%
6,Cc1ccc2sc(N3CCN(C(=O)C4=COCCO4)CC3)nc2c1C,-15.6%
7,CCOc1cc(-c2sc(Nc3cc(C)ccc3OC)n[n+]2-c2ccccc2)ccc1OC.[Cl-],-68.7%
8,O=c1[nH]c(SCc2cccc(Cl)c2)nc2[nH]ncc12,12.6%
9,O=C(c1cc(COc2cccc(C(F)(F)F)c2)on1)N1CCC(c2ccncc2)CC1,-78.8%
10,CCn1c(CO)nc2c1c(=O)[nH]c(=O)n2Cc1ccccc1,17.7%
11,CCCn1c(N2CCN(CC(=O)NCc3cccs3)CC2)nc2ccccc21,-74.7%
12,Cc1ccc(N2CC(C(=O)N/N=C/c3cccc([N+](=O)[O-])c3)CC2=O)cc1 (centres unmarked),-22.2%
13,Cc1ccc(NC(=O)CSc2nnc(-c3cnccn3)n2C)cc1C,-5.78%
14,CC(=O)CCCCn1cnc2c1c(=O)n(C)c(=O)n2C,20.7%
15,COc1ccccc1/C=N/NC(=O)C1=NNC(c2ccccc2)(c2ccccc2)C1,2.43%
16,O=C(CSCc1ccc([N+](=O)[O-])cc1)NC1CCCCCC1,-50.8%
17,CCCCNC(=O)c1cn(CC)c2ccc(S(=O)(=O)N3CCCC3)cc2c1=O,-38.1%
18,Cc1ccc(C(=O)CCC(=O)NCc2ccc(Cl)cc2)cc1,-8.52%
19,CCc1ccc(CN2CCC(n3nccc3NC(=O)C3CCCC3)CC2)cc1,-76.3%
20,C=CCNC(=O)c1ccccc1NC(=O)C1CCN(S(=O)(=O)c2ccc(SC)cc2)CC1,-70%
21,CN(C)CCCNc1ncnc2c1cnn2-c1ccccc1,-22.8%
22,COc1cccc(NC(=O)CN(C)C(=O)c2ccc3ccccc3c2)c1,1.99%
23,CCCCn1c(=O)c(C(=O)c2ccccc2)nc2ccccc21,-30.4%

row,SMILES,"hERG current change (%, negative = inhibition) at 10uM"
1,CCOP(=O)(OCC)C(Nc1cccc([N+](=O)[O-])c1)c1ccccc1 (centres unmarked),-18.4%
2,COc1cc(CN2CCN(c3cc(C)ccc3C)CC2)cc([N+](=O)[O-])c1O,7.26%
3,Cn1c(-c2ccc(Br)cc2)cnc1NCc1cccnc1,-41.3%
4,Cc1ccc(NCc2nnc(SCC(=O)N(Cc3ccccc3)C(C)(C)C)o2)c(C)c1,-9.53%
5,CCC(C)NC(=O)c1cn(CC)c2cc(N3CCN(C(=O)c4ccco4)CC3)c(F)cc2c1=O (centres unmarked),-55.2%
6,O=C(C[n+]1cccc2ccccc21)c1ccccc1.[Br-],-1.84%
7,CCCOc1ccc(N2C(=O)CC(N(CCc3ccccc3)C(=O)c3ccccc3)C2=O)cc1 (centres unmarked),10.8%
8,Cc1cc(NC(=O)CCC(=O)N(Cc2ccco2)C(C(=O)NC2CCCCC2)c2cccs2)no1 (centres unmarked),-20.9%
9,O=C(N/N=C/c1cn(CC(=O)N2CCOCC2)c2ccccc12)c1cccnc1,16.3%
10,Cc1ccc(NC(=O)C2(c3ccccc3)CCOCC2)c([N+](=O)[O-])c1,-22.5%
11,CCCN1CCC(=NNC(=O)CSc2cc(C)c(Br)cc2C)CC1,-28%
12,Cc1ccc(-c2nnc(N3CCN(C(=O)Cn4c(=O)n(C)c5ccccc54)CC3)c3ccccc23)cc1,-28.7%
13,Cc1cc(=O)oc2cc(OCC(=O)OCC(=O)NC3CC3)ccc12,16.4%
14,COCCn1c(SCC(=O)N2CCCc3ccccc32)nc2ccccc2c1=O,-72.6%
15,COc1ccc(CCNC(=O)C2CCCN(Cc3nc(-c4ccccc4C)oc3C)C2)cc1OC (centres unmarked),-57.7%
16,CN(C(=O)CSc1nnc(C2CC2)n1C1CC1)C1(C#N)CCCCC1,-5.85%
17,CCOC(=O)C1=C(C)NC(=O)NC1c1ccc(OC(=O)c2ccco2)cc1 (centres unmarked),-2.08%
18,Br.CC1(C(=O)CSc2nc3ccccc3s2)CCC(=O)O1 (centres unmarked),-2.67%
19,N/C(Cc1ccc([N+](=O)[O-])cc1)=N\OC(=O)COc1ccccc1Cl,-21.2%
20,CCOc1nc(NCCN2CCOCC2)nc(Nc2ccc([N+](=O)[O-])cc2)n1,-93.1%
21,Cc1ccc(OCC(=O)Nc2ccc(C(N)=O)cc2)cc1,16.5%
22,CC(=O)Nc1ccc(S(=O)(=O)NC2=C(N3CCN(C)CC3)C(=O)c3ccccc3C2=O)cc1,-0.763%
23,N=c1c(C(=O)NC2CCCC2)cc2c(=O)n3ccccc3nc2n1C1CCCC1,-82.2%

row,SMILES,"hERG current change (%, negative = inhibition) at 10uM"
1,CCOC(=O)c1c(NC(=O)CSc2nnc(Cc3csc(N)n3)n2C)sc(C)c1C,-51.8%
2,Cc1ccc(C)c(-n2nnnc2SCC(=O)NCC2CCCO2)c1 (centres unmarked),-4.18%
3,CCOCC(=O)Nc1cc([N+](=O)[O-])ccc1C,-2.36%
4,COC(=O)c1sc2ncn(-n3c(C)ccc3C)c(=O)c2c1C,19.7%
5,CC(C)C[C@@H](COc1ccccc1)N1CCN(CC(C)C)CCC1=O,-48.5%
6,CCC(=O)NCCc1nc2cc(NC(=O)c3ccc(F)cc3)ccc2n1C,1.29%
7,CCOC(=O)C1CCCN(Cc2ccccc2OCC)C1 (centres unmarked),-2.92%
8,O=C(c1ccc(-c2ccccc2)cc1)N1CCN(c2ccccc2F)CC1,7.96%
9,O=C(Nc1ccccc1)c1cc(S(=O)(=O)Nc2cccnc2)ccc1Cl,-3.06%
10,Cc1ccc(NC(=O)C2CCCN(C(=O)c3ccc(Cl)cc3)C2)cc1 (centres unmarked),-33.4%
11,COc1ccc(CCNC(=O)C(=O)Nc2ccc3nc4n(c(=O)c3c2)CCCCC4)cc1OC,-27.3%
12,CN(C)c1ccc(/C=C(\NC(=O)c2ccccc2)C(=O)NCCN2CCOCC2)cc1,-19.9%
13,Cc1noc(C)c1CSCC(=O)Nc1cc(Cl)ccc1N1CCCCC1,1.96%
14,O=C(N/N=C/c1ccc(Cl)c([N+](=O)[O-])c1)c1cc(-c2ccccc2)nc2ccccc12,17.1%
15,CCn1cc(C(=O)NCc2ccco2)c(=O)c2cc(S(=O)(=O)N3CC(C)CC(C)C3)ccc21 (centres unmarked),-7.3%
16,NC(=O)c1ccc(C(F)(F)F)n(Cc2c(Cl)cccc2Cl)c1=O,25.1%
17,Cc1cc(C)cc(NC(=O)N2CCN(C/C=C/c3ccccc3)CC2)c1,-69%
18,CCOc1ccc(NC(=O)CN(C)C(=O)C2CCN(C(=O)c3ccc(Cl)cc3)CC2)cc1OCC,-48.1%
19,O=C(CN1CCOCC1)Nc1ccc(OCc2ccccc2)cc1,-21.3%
20,Cc1nc2c3ccccc3n(CCN3CCCCC3)c2s1.Cl,-28.9%
